In all, about 360,000 compounds went through this assay and about 4,500 (1.2%) were called active. The sample holds actives, similar compounds and a random draw of the others, so the mix is not that of the screen. A number with no mark means an inactive call. No stated cut-off is given here; in the data, active means inhibition above about 30%; inactive means the rest.
Experiment: inhibition of GDH and TPI enzymes – biochemical, absorbance, full deck, artefact control for M. tuberculosis FBA inhibitor project, primary screen (AID 588335);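 further: 0% = DMSO wells and 100% = wells lacking the enzyme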
Details: GDH-TPI coupled enzyme counterscreen, NADH absorbance; at 4.8 µM; active compounds read high
`O=C(O)CCn1c(O)c(C=C2N=c3ccccc3=N2)sc1=S` showed an inhibition of 22.8%. Work on `CCN(C(=O)COC(=O)c1cc(S(=O)(=O)N2CCc3ccccc32)ccc1OC)C1CCS(=O)(=O)C1` (stereo unspecified) yielded an inhibition of -2.55%. Compound `CC(=O)c1ccc(Nc2nc(C(N)c3ccccc3Cl)cs2)cc1` (stereo unspecified) has an inhibition of 29.2%. For `COc1cc(C(F)(F)F)nc2c(Br)c(C(C)(C)C)nn12`, the inhibition was 11.5%. `C=CCNC(=O)COc1coc(CN2CCN(Cc3ccccc3)CC2)cc1=O` gave an inhibition of -4.97%. With `CCCCn1c(N)c(N2CCOCC2)c(=O)n(CC(=O)NCCc2ccccc2)c1=O` the inhibition was 8.07%. `COc1ccc2[nH]c3c(c2c1)CCN1C(=O)C(CC(=O)NCc2cccc(C(F)(F)F)c2)C[C@H](C(=O)N2CCOCC2)[C@@]31C` (stereo partly specified) showed an inhibition of -0.94%. `CC1(C(=O)Nc2ccccc2Br)CCN1C(=O)CC1CC1` (stereo unspecified) showed an inhibition of -0.89%. Work on `CCOC(=O)C1(CCOc2ccccc2)CCN(C(=O)c2cncs2)CC1` yielded an inhibition of 3.14%. Compound `CCCOc1ccc2c3c(c(=O)oc2c1OCCC)CCC3` has an inhibition of 13.5%. For `N#Cc1ccc(Cn2cc(C(=O)c3ccco3)c3ccccc32)cc1`, the inhibition was 31.5% (active). Work on `O=C(Cc1c(F)cccc1Cl)N1CCN(C(=O)c2ccco2)CC1` yielded an inhibition of -4.08%. For `O=c1[nH]c(=S)n(C2CC2)c(O)c1/C=N/N1CCOCC1`, the inhibition was 16.2%. `COCCn1c(C)cc(C(=O)CN2c3cccc4cccc(c34)S2(=O)=O)c1C` showed an inhibition of 3.51%. For `COc1cc(/C=C(\C#N)c2nc3ccccc3[nH]2)ccc1O`, the inhibition was 31.3% (active). `O=C(N/N=C/c1ccoc1)c1ccc(Cl)cc1Cl` showed an inhibition of -4.38%. For `C/C(=N\NC(=O)c1cccc(N2CCCC2=O)c1)c1ccc(N)cc1`, the inhibition was 5.43%. For `CCOc1ccccc1NC(=O)C1CCCN(S(=O)(=O)c2ccccc2)C1` (stereo unspecified), the inhibition was 11.6%. In the case of `O=C(Nc1ccc(OCC(=O)N2CCOCC2)cc1)c1cc(F)c(F)cc1Cl`, the inhibition was 6.18%. Work on `COc1ccc(CC(=O)c2ccc(O)cc2O)cc1OC` yielded an inhibition of 26.1%. With `CCOC(=O)N/N=C/c1cn(Cc2ccccc2Cl)c2ccccc12` the inhibition was 17%. For `Cc1ccc(/C=N/NC(=S)Nc2cccc(S(=O)(=O)N(C)C)c2)o1`, the inhibition was 55.8% (active). In the case of `Cc1cc2nc(-c3ccc(NC(=O)c4cccnc4)cc3)oc2cc1C`, the inhibition was 34.4% (active). In the case of `CCCCCCCC(=O)OC(CN1CCCCCC1)CN1CCCC1=O` (stereo unspecified), the inhibition was 4.02%. In the case of `O=C(CN1C(=O)S/C(=C\c2ccccc2F)C1=O)NCCCn1ccnc1`, the inhibition was 33.6% (active). In the case of `Cc1c(C)c2c(OCC(=O)NCCCO)cc3c(c2oc1=O)CCC(C)(C)O3`, the inhibition was 15%. For `COc1ccc(C(=O)NCC2CCCCC2)cc1S(=O)(=O)N1CCCC1`, the inhibition was 1.39%. With `CC(C)=CC(=O)Nc1nnc(-c2ccc(F)cc2)s1` the inhibition was 2.46%. For `CC1(Oc2ccc(Cl)cc2)CCN(Cc2csc3ccccc23)C1` (stereo unspecified), the inhibition was -8.04%. For `Cc1c(C)c2c(OCC(=O)N[C@@H](C(=O)O)c3ccccc3)cc3c(c2oc1=O)CCC(C)(C)O3`, the inhibition was 35.3% (active). `O=C(O)/C=C\C(=O)Nc1ccc(OCc2ccccc2)cc1` showed an inhibition of 5.18%. `NC(=O)Cn1cc(/C=N\NS(=O)(=O)c2ccccc2)c2ccccc21` gave an inhibition of 8.87%. In the case of `CCCCCCCCn1c2c(c(=N)c3c1CCC3)CCCC2`, the inhibition was -7.26%. With `C=CCNC(=S)/N=c1/ccccn1Cc1ccccc1` the inhibition was 33.6% (active). `COc1ccc(CNC(=O)C[C@H]2C[C@H](C(=O)N3CCOCC3)[C@@]3(CCC4CCCC4)c4[nH]c5ccc(Cl)cc5c4CCN3C2=O)cc1OC` showed an inhibition of -3.13%. With `NS(=O)(=O)c1ccc(NC(=O)COC(=O)CCc2c[nH]c3ccccc23)cc1` the inhibition was 4.09%. For `O=C(CN1C(=O)NC2(CCCC2)C1=O)OCCOc1ccc(F)cc1`, the inhibition was -5.15%. In the case of `NC(=O)Cn1nc([N+](=O)[O-])nc1Oc1ccc(Br)cc1`, the inhibition was -2.44%. `COCCNc1cc(NCCOC)c([N+](=O)[O-])cc1[N+](=O)[O-]` gave an inhibition of 15.1%. For `CCOC(=O)c1c(N)sc2c1CCCC2=O`, the inhibition was 36% (active). Work on `CC(=NNC(N)=O)C1CC2CCC1CC2` (stereo unspecified) yielded an inhibition of 4%. Work on `CC1(C)Cc2ccccc2/C(=C/C(=O)c2ccccc2)N1` yielded an inhibition of 4.27%. With `CCOc1nc(OCC)nc(-n2cc(-c3ccccc3)nn2)n1` the inhibition was -5.88%. `CN(C(=O)COC(=O)c1cc(=O)[nH]c2ccccc12)C1CCCCC1` gave an inhibition of 10.5%. For `CCc1nnc(NC(=O)c2cc(S(=O)(=O)N3CCN(CC)CC3)ccc2Cl)s1`, the inhibition was 7.27%. Compound `Cc1ccc(-c2nn(C(C)(C)C)c3ncnc(N)c23)cc1` has an inhibition of 11.5%. In the case of `CC(NC(=O)c1ccc(Cl)cc1)C(=O)N1CCCCC1` (stereo unspecified), the inhibition was 8.65%. For `CCOc1cc(C)ccc1OCc1nnc(SCC(=O)Nc2cccc(C(=O)O)c2)n1-c1ccccc1`, the inhibition was 5.71%. `O=C(O)c1ccc(COCC(F)(F)F)cc1` showed an inhibition of 6.06%. `O=C(Cn1cc(/C=N/NC(=O)c2cccc(C(F)(F)F)c2)c2ccccc21)Nc1ccc(F)cc1` showed an inhibition of 9.15%. Work on `CC(C)(C)C1CCC(OC(=O)CCC(=O)Nc2ccccc2)CC1` (stereo unspecified) yielded an inhibition of -9.56%. In the case of `CC(=O)c1ccc(Nc2nc(C(N)c3ccccc3)cs2)cc1` (stereo unspecified), the inhibition was 32% (active). In the case of `COc1cccc(NC(=O)CCc2nnc3ccc(N4CCC(C)CC4)nn23)c1`, the inhibition was 3.45%. In the case of `COc1ccc([C@H]2CC(=O)C=C(/C=C/c3ccccc3)C2)cc1`, the inhibition was 37.2% (active). For `Cc1ccc(/C=N/NC(=O)Cn2nc(C)c(Br)c2C)o1`, the inhibition was 5.47%. Work on `CC(CNS(=O)(=O)c1ccc(Br)cc1)CN(C)C` (stereo unspecified) yielded an inhibition of -2.58%. With `CC1CCCCC1NC(=O)COC(=O)Cc1ccc(Cl)cc1` (stereo unspecified) the inhibition was 3.03%. For `Cc1cccc(S(=O)(=O)N2CN(CC3CCCO3)c3nc4ccccc4nc32)c1` (stereo unspecified), the inhibition was 11.8%. In the case of `COc1ccc(-c2ccc(Nc3ccc(S(=O)(=O)N4CCCC4)cc3)nn2)cc1OC`, the inhibition was 50.4% (active). Work on `Cc1cc(C)c(C)c(S(=O)(=O)N2CCN(C(=O)c3ccc4c(=O)n5c(nc4c3)CCC5)CC2)c1C` yielded an inhibition of 5.92%. Compound `COc1ccc(CNC(=O)c2ccc(Br)s2)cc1OC` has an inhibition of -1.03%.
